Screening data: PubChem BioAssay, several laboratories
Rows were chosen to be rich in hits. Some 7% of all compounds tested hit in one or more screens of this group.
rCAG binder: binds r(CAG) RNA repeats; r(CAG) RNA repeat, TO-PRO-1 dye displacement fluorescence; inhibition, % at 3 µM; 370,000 compounds, 1.3% hits; AID 651821;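 active = inhibition above the plate cutoff, the mean of all test compounds on that plate plus 3 SD, cut at about 35% in these data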;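 also: 0% = DMSO alone and 100% = 100 µM mitoxantrone as full dye displacement; higher means more dye released from RNA so lower well fluorescence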
NR3A LBD binder: modulates the human NR3A ligand-binding domain | NR3A LBD differential scanning fluorimetry, Tm shift; 0% = protein alone, 100% = glycine-bound protein | Tm shift relative to glycine control, % at 25 µM | 340,000 compounds, 2.5% hits;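 active = melting temperature shift of at least 10% of the positive control shift, at one fixed dose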
ADAM17 inh: ADAM17 inhibition, QFRET primary screen | P78536 | recombinant ADAM17, EDANS/DABCYL FRET peptide cleavage | inhibition, % at 6.95 µM | 370,000 compounds, 0.83% hits | AID 720648;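 active = inhibition above the mean of compounds lying between control limits plus 3 SD, set per campaign, cut at about 8.5% in these data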;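 also: 0% = DMSO-only wells as the low control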
AHR activator: activates the human aryl hydrocarbon receptor. AHR-responsive luciferase reporter cells, luminescence. 320,000 compounds, 2.5% hits. P35869. activation, % at 5 µM. AID 2796; in the data active = activation above about 47%;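 also: 0% = vehicle wells and 100% = reference agonist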
Target sequence (P35869 whole entry, looked up): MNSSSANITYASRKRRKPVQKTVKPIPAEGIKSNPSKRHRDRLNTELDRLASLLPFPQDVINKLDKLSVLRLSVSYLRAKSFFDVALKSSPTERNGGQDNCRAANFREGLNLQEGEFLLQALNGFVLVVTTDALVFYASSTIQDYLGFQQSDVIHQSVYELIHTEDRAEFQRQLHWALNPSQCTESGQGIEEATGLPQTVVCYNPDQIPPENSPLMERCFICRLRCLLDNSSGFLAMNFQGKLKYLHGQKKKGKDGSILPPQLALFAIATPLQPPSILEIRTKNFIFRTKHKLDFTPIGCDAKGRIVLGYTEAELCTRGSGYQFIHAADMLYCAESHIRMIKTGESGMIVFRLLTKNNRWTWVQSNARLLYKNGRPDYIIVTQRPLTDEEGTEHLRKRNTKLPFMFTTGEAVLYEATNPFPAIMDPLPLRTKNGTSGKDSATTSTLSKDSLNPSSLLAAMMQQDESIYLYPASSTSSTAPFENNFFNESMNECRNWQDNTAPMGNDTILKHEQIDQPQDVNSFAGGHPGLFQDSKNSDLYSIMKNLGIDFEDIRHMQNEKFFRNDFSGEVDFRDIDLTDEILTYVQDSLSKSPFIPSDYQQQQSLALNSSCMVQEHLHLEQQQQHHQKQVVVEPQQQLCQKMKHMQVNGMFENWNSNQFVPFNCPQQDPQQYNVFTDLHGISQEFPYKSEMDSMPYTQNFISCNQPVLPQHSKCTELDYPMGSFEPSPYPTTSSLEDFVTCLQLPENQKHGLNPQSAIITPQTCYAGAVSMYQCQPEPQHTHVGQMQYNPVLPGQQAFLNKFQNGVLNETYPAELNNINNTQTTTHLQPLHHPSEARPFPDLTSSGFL
ADAM10 inh: inhibitors of human ADAM10 | recombinant ADAM10, EDANS/DABCYL FRET peptide cleavage, 3 h | inhibition, % at 7 µM | 370,000 compounds, 0.62% hits;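 active = inhibition above a per-campaign cutoff equal to the mean of compounds falling between control-based bounds plus 3 SD, cut at about 20% in these data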;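 also: 0% = DMSO wells while the 100% control is not disclosed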
proKLK7 act: activators of human kallikrein-7 zymogen. P49862. purified proKLK7, EDANS-DABCYL substrate fluorescence; 100% is mature enzyme control, 0% vehicle. activation, % at 7 µM. 370,000 compounds, 0.9% hits. AID 652039;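 active = activation above the mean of all tested compounds plus 3 SD, computed per campaign excluding outliers beyond control limits, cut at about 13% in these data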
An asterisk follows results filed as active; i = inactive; . = no result shown.

SMILES | rCAG binder | NR3A LBD binder | ADAM17 inh | AHR activator | ADAM10 inh | proKLK7 act
CCOc1ccc(N(CC(=O)Nc2ccc(C)c(C)c2)S(C)(=O)=O)cc1 | -1.9 | -1.7 | 2.1 | 51.5* | 7.2 | -0.2
CC(C)c1ccc(NC(=O)c2cc(S(=O)(=O)N3CCCC3)c[nH]2)cc1 | 5.4 | -11.2 | 0.7 | 48.5* | -1.7 | -0.4
C/C(=N\NC(=O)c1cccc([N+](=O)[O-])c1)c1ccncc1 | 1.3 | 0.7 | 1.0 | 78.3* | 5.2 | 0.5
O=C(CCn1nnc2ccccc21)N1CCN(c2cccc(C(F)(F)F)c2)CC1 | -0.5 | . | 2.9 | . | 2.5 | -0.3
O=C(c1ccc(Cl)c([N+](=O)[O-])c1)N(Cc1ccco1)C1CCS(=O)(=O)C1 (stereo not given) | -1.1 | -1.0 | -0.1 | 1.6 | -0.5 | 0.1
C[C@]12c3[nH]c4cc(-c5ccco5)ccc4c3CCN1C(=O)[C@@H](CC(=O)NCCC1=CCCCC1)C[C@@H]2C(=O)N1CCCCC1 | 9.8 | -1.1 | -40.4 | . | -155.2 | -2.3
CCOC(=O)C1=C2c3ccc4ccccc4c3CC(C)(C)N2C(=O)C1=O | -0.7 | -3.0 | -11.1 | 13.0 | -36.1 | 11.4
CC1CCCN(c2cccc3c2S(=O)(=O)N([C@H](C)c2ccccc2)C[C@@H](COCc2ccccc2)O3)C1 (stereo not given in full) | 6.0 | . | 2.7 | . | -0.2 | -0.4
COc1ccccc1NC(=O)CSc1nnc2ccc(-c3cccnc3)nn12 | 2.4 | -4.2 | -4.1 | 58.2* | 1.8 | -0.1
CC(C)N(C)Cc1nnnn1CC(=O)N(C)Cc1cccc(Cl)c1 | -4.5 | -0.9 | -0.6 | -0.8 | -2.1 | 0.6
NC(=O)c1ccccc1NC(=O)Nc1ccc(F)c(Cl)c1 | 3.8 | 32.8* | -14.3 | 1.1 | -43.5 | 1.1
COc1ccc(/C=N/NC(=O)c2sc(C)nc2C)cc1 | -1.2 | -0.6 | -3.0 | 55.9* | -5.5 | -0.2
COc1ccc(CCn2c(=N)c(C(=O)NCCN3CCOCC3)cc3c(=O)n4ccccc4nc32)cc1OC | -1.4 | 14.8* | -3.9 | 4.4 | -25.2 | -0.6
O=C(O)c1ccccc1Nc1ccc([N+](=O)[O-])cc1C(=O)O | 0.2 | 2.0 | -0.6 | 2.0 | 6.9 | 0.1
Cn1ncc(Cl)c1C(=O)Nc1cc(C(F)(F)F)ccc1F | -4.2 | 0.1 | -4.4 | 77.8* | -0.9 | -0.3
COc1ccc(-n2cccc2/C=C2\C(=N)N3N=C(c4ccco4)SC3=NC2=O)cc1 | 51.0* | 3.6 | -1.0 | -1.4 | 2.8 | -0.3
Cc1ccc(NC(=O)COc2cccc(/C=C3\SC(=S)N(CCC(=O)O)C3=O)c2)cc1Cl | 22.9 | -3.0 | -6.2 | 7.4 | -8.5 | 0.4
COc1ccc(NC(=O)c2sc(NC(=O)COc3ccccc3)nc2C)cc1 | 1.8 | 14.4* | 3.7 | 23.3 | 4.6 | 0.6
Cc1ccc(-c2nc(Nc3ccc(O)cc3)c3ccccc3n2)cc1 | 29.5 | 33.9* | 6.7 | 54.0* | 12.1 | -0.1
C=CCc1cccc(/C=N/NC(=O)CNc2ccccc2OC)c1O | 4.3 | 13.3* | 5.9 | 61.2* | 2.1 | -9.6
Brc1ccc(-c2noc(CCc3ccccc3)n2)o1 | 0.6 | -1.0 | 1.0 | 7.5 | -13.2 | 0.1
O=C(COC(=O)CCc1c[nH]c2ccccc12)Nc1ccccc1 | -2.4 | 1.3 | 2.8 | . | -10.4 | -0.1
O=[N+]([O-])c1ccc(O)c(C=NNc2ccc(S(=O)(=O)O)cc2)c1 | 4.9 | -14.4 | -0.5 | . | -11.1 | 0.1
NC(=O)c1ccc(NC(=O)COC(=O)CCCc2c[nH]c3ccccc23)cc1 | 6.6 | 10.3* | 0.2 | 6.7 | -4.7 | 0.2
COC(=O)c1ccc(C(=O)Nc2nc3cc(N)c(C)cc3s2)cc1 | 7.8 | 36.1* | -3.7 | 6.0 | -2.5 | -0.6
SMILES | rCAG binder | NR3A LBD binder | ADAM17 inh | AHR activator | ADAM10 inh | proKLK7 act
O=C(NNc1nc2cc3c(cc2s1)OCO3)c1ccc(F)cc1 | 7.8 | -0.2 | -4.2 | 59.9* | -11.1 | 2.1
CCOc1ccccc1NC(=O)Cn1nnc(C(=O)NCc2ccco2)c1N | -4.9 | 0.6 | -4.5 | 63.8* | 2.1 | 0.1
Cn1c(CNC(=O)CCNC(=O)c2ccccc2)cc(=O)n(C)c1=O | 1.3 | 0.2 | -0.7 | 3.0 | -8.8 | -0.5
COc1cc(/C=C/C(=O)O)ccc1OS(=O)(=O)c1ccc(C)cc1 | 6.5 | -1.6 | 1.4 | -0.1 | 5.6 | 0.2
CCOc1ccccc1NC(=O)CCC(=O)Nc1nnc(C2CCCCC2)s1 | -1.9 | 14.8* | -0.9 | 4.3 | -11.2 | 0.2
CCCCn1c(N)c(S(=O)(=O)c2ccc(C)cc2)c2nc3ccccc3nc21 | 9.1 | 5.8 | i | 1.8 | i | -17.5
CCCNc1ncnc2c1cnn2C1CCCCO1 (stereo not given) | 0.9 | -0.2 | 1.4 | . | -9.2 | -0.2
COc1ccccc1N(O)C1CC(=O)N(c2ccc(F)cc2)C1=O (stereo not given) | 11.9 | -2.6 | 0.7 | 5.4 | 11.8 | 6.3
S=c1[nH]nc(-c2n[nH]c3c2CCC3)n1N=Cc1c[nH]c2ccccc12 | 12.7 | . | -0.2 | . | 4.1 | 0.3
Cc1cc(C(=O)Nc2ccc(Cl)cc2)c2ccccc2n1 | 3.3 | 1.6 | 2.6 | 65.7* | -2.5 | 0.3
Cc1ccc(NC(=O)Cn2nnc(C(=O)NCc3ccccc3)c2N)cc1C | 2.1 | 25.6* | 1.2 | -1.4 | 9.1 | -0.8
CC(C)CCNC(=O)C1CCN(c2cncnc2)CC1 | 2.1 | . | -4.6 | . | -12.6 | -0.8
CC1(C)CC(=O)N(CC(=O)N2CCN(c3cccc(Cl)c3Cl)CC2)c2ccccc2S1(=O)=O | 4.9 | . | -2.4 | . | 3.4 | 0.1
CCN(CC)C(=N)/C(C#N)=N/Nc1ccc(C)cc1 | -1.5 | 2.0 | -3.3 | 75.3* | 4.0 | 0.4
C/C(=N/NC(=O)c1ccc(O)cc1)c1cccc([N+](=O)[O-])c1 | -1.2 | 209.4* | -4.5 | 2.1 | -7.8 | 0.0
Nc1[nH]c(C(=O)c2ccccc2)c(-c2ccc(O)cc2)c1C(=O)NCCc1c[nH]c2ccccc12 | . | . | 3.2 | . | 12.9 | .
CCCOC(=O)c1ccc(Oc2cn[nH]c2-c2ccc(O)cc2O)cc1 | 5.0 | 34.2* | 1.6 | 0.2 | 7.4 | -0.6
CCOC(=O)[C@@]12CCCC=C1N(CCc1ccc(Cl)cc1)C(=O)[C@H]2CC(=O)NCC1CCCCC1 | 4.3 | . | 3.2 | . | 8.6 | 0.4
Cc1cc(N2CCC(C)CC2)nc2ccccc12 | . | . | -44.3 | . | -147.9 | .
O=C(Nc1cccc(Br)c1)c1cc2ccccc2o1 | 3.9 | 32.0* | 2.6 | 44.1 | 12.2 | -0.6
COc1cccc(C(=O)Nc2ccc(C3CC3(Cl)Cl)cc2)c1 (stereo not given) | -0.1 | -1.0 | 1.6 | 73.2* | 9.9 | 0.4
O=C(Nc1ccc(Cl)cc1)Nc1ccc(N2CCCC2)c(S(=O)(=O)Nc2ccccc2Cl)c1 | 32.6 | 31.6* | -2.5 | 6.4 | -5.5 | -0.7
Cc1ccc(-n2c(SCC(=O)Nc3ccccc3-c3ccccc3)nnc2-c2cccnc2)cc1 | 5.2 | . | 5.3 | . | 10.2 | 0.7
CCOC(=O)CCn1nc(-c2ccc(Cl)cc2)cc1N | 10.3 | 10.2* | 6.0 | 5.3 | 11.6 | -0.6
Oc1ccc2c(c1)oc1cc(O)ccc12 | 6.3 | 18.4* | -16.3 | 3.9 | -35.4 | -8.8
